Among all 1,400 compounds or so, about 350 (25%) were called active. Inconclusive results (about 2%) are left out. The rule behind the calls is not given here. Not all results are given here. Entries with a potency or affinity are not part of this list.
Test: inhibitors of Clostridioides difficile proliferation – 4-point retest, confirmation (AID 1224921);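 note: plate controls were DMSO wells for no effect and levofloxacin 16 µg/mL wells for full effect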
Conditions: Clostridioides difficile clinical isolate growth, OD600, 24 h, stronger effect = lower value; at 30 µM unless noted

Max activity, inactive:
CCCNC(=O)N[C@@H]1C=C[C@@H](CC(=O)N2CCN(C)CC2)O[C@H]1CO -11.4%, Cc1noc(C)c1NC(=O)N[C@H]1CC[C@H](CC(=O)Nc2ccc(-c3ccccc3)cc2)O[C@H]1CO 16%, CCCC(=O)Nc1ccc2c(c1)C(=O)N(C)[C@H]1CC[C@@H](CC(=O)OC)O[C@@H]1CO2 -11% [at 0.5 µM], Cc1ccc(-c2ccc3c(c2)O[C@@H](CN(C)Cc2cccnc2)[C@H](C)CN([C@H](C)CO)S3(=O)=O)cc1 16.8%, NC(=O)[C@H]1[C@@H]2C(=O)O[C@@H](c3ccccc3)[C@@H](c3ccccc3)N2[C@@H](c2ccc(O)cc2)[C@]12C(=O)Nc1ccc(C#CC3(O)CCCCCC3)cc12 32.1%, C[C@H]1CN([C@@H](C)CO)S(=O)(=O)c2ccc(C#CC3(O)CCCC3)cc2O[C@H]1CN(C)C(=O)Nc1ccc(F)cc1 15.4% [at 8 µM], C[C@H](CO)N1C[C@H](C)[C@@H](CN(C)Cc2ccc(Cl)c(Cl)c2)Oc2ccc(NS(=O)(=O)c3ccccc3)cc2CC1=O 28.2%, CO[C@@H]1CN(C)C(=O)c2cc(NC(=O)c3ccc(Oc4ccccc4)cc3)ccc2OC[C@H](C)NC[C@H]1C -11.3% [at 0.5 µM], CC(C)CC#Cc1ccc2c(c1)O[C@@H](CN(C)Cc1ccncc1)[C@@H](C)CN([C@H](C)CO)S2(=O)=O 7.2% [at 0.5 µM], O=C(C[C@@H]1CC[C@@H](NC(=O)CCN2CCCCC2)[C@@H](CO)O1)Nc1nccs1 -8.84% [at 1.95 µM], CCS(=O)(=O)Nc1ccc2c(c1)C(=O)N(C)C[C@H](OC)[C@@H](C)CN(C(C)=O)[C@H](C)CO2 8.06%, CO[C@@H]1CN(C)C(=O)c2cc(NC(=O)c3ccc(-c4ccccc4)cc3)ccc2OC[C@H](C)NC[C@H]1C 10.1% [at 1.95 µM], CCc1cnc(N2[C@H](CO)[C@@H](c3ccc(C4=CCCCC4)cc3)[C@@H]2C#N)s1 36.5% [at 0.5 µM], C[C@H]1CN([C@@H](C)CO)S(=O)(=O)c2ccc(/C=C/c3ccccc3)cc2O[C@H]1CN(C)C(=O)NC1CCCCC1 52.4%, COCC(=O)Nc1ccc2c(c1)OC[C@@H](C)N(Cc1ccccc1OC)C[C@@H](C)[C@H](OC)CN(C)C2=O -8.61% [at 7.5 µM], CC(C)COC(=O)N(C)C[C@@H]1OCc2ccccc2-c2c(n(C)c3ccccc23)C(=O)N([C@@H](C)CO)C[C@@H]1C -18.1% [at 8 µM]
